# Measured values as given in PubChem BioAssay (NCATS).
# Values without a mark were called inactive. Records with an inconclusive call do not appear. Where a call stands in place of a potency, no number is given. Activity calls are given as the source filed them. Calls follow the shape of the dose curve; as a rule, active = well fitted curve in the direction sought with a large enough effect; inconclusive = small, poorly fitted or top-dose-only effect, or another doubt; inactive = no such curve, though single readings can be large; an effect the other way counts as inactive or inconclusive.
# What was measured:
# [1] = qHTS assay for measurement of the activity of small molecule inhibitors on Zika virus induced Caspase-3 activity in human iPSC derived neural progenitor cells (hNPCs) (AID 1224857); also: nearly all actives have a fitted effect of over 65% in size
# Procedure, shortened: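 After overnight (16–20 h) culture at 350 cells/well, hNPCs get compound, then ZIKV 2 FFU/cell one hour later. Six hours on, Caspase-Glo 3/7 is added and luminescence measured.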
# [2] = qHTS assay for measurement of the activity of small molecule inhibitors on Zika virus induced Caspase-3 activity in human astrocytoma cells (AID 1224859)
# Procedure, shortened: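 Inhibition of Zika-induced caspase-3/7 activity: SNB-19 cells, 1 h compound pretreatment, ZIKV 2 FFU/cell for 6 h at 37 C, Caspase-Glo luminescence read-out.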
# [3] = NS1 protein of Zika virus - qHTS assay to identify small molecule inhibitors in human HEK 293 cells (AID 1347053); also: series mostly up to about 46 µM; nearly all actives have a fitted effect of over 55% in size
# Procedure, shortened: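 Following 20 h seeding, HEK 293 cells took compound, then 1 h later ZIKV MR766 (MOI = 0.5). Incubation ran 24 h at 37 C before TR-FRET detection of NS1; a drop in signal indicates inhibition.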
# [4] = qHTS of pediatric cancer cell lines to identify multiple opportunities for drug repurposing: Primary screen for TC32 cells (AID 1347089); also: nearly all actives have a fitted effect of over 60% in size; also: potency is read from the fitted curve at half-maximal effect
# Procedure, shortened: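 In the primary qHTS, MIPE compounds were tested at 11 concentrations (0.78 nM to 46 µM) and NPC compounds at 8 (0.59 nM to 46 µM) on TC32 cells for 48 h. CellTiter-Glo luminescence gave viability.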
# [5] = qHTS Assay for Identifying Gametocytocidal Compounds (AID 743244);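 also: actives lower the fluorescent signal which means gametocytes are killed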; details: P. falciparum 3D7 stage III-V gametocytes, alamarBlue, 72 h; max response: stronger effect = lower value
# Procedure, shortened: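 Using 20,000 stage III–V 3D7 gametocytes per well, compounds were incubated 72 h under 37 °C/5% CO2. Viability was then assessed by 24 h alamarBlue reduction, measured fluorometrically at 525/598 nm.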
# [6] = qHTS assay for cell viability of HEK293 cells (AID 743288); details: ATP luminescence (CellTiter-Glo), 18 h, stronger effect = lower value; also: nearly all actives have a fitted effect of over 50% in size
# Procedure, shortened: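 Environmental chemicals tested in qHTS format against parental HEK293 cells; 18 h treatment, 37 C; read-out ATP luminescence (CellTiter-Glo), 30 min RT development.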
# [7] = qHTS assay for cell viability of the p53RE-bla HCT-116 cell line (AID 743292); also: nearly all actives have a fitted effect of over 55% in size
# Procedure, shortened: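 ATP-based luminescent viability (CellTiter-Glo, 30 min RT) after 16 h compound treatment at 37 C of p53RE-bla HCT-116 cells, seeded at 4,000 cells/well and rested 5 h before dosing.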
Structure (SMILES),Potency [1],outcome [2],Potency [3],Potency [4],max response [5] [%],max response [6] [%],Potency [7]
CN1Cc2cc(C(=O)N3CCC(C4CCNCC4)CC3)ccc2N[C@@H](CC(=O)O)C1=O,inactive,inactive,inactive,inactive,–,–,–
COC(=O)[C@H]1[C@H]2C[C@@H]3c4[nH]c5cc(OC)ccc5c4CCN3C[C@H]2C[C@@H](OC(=O)/C=C/c2ccc(O)c(OC)c2)[C@@H]1OC,inactive,inactive,inactive,inactive,–,–,–
C=C(C)C(=O)OCC(O)CO (centres undefined),inactive,inactive,inactive,inactive,–,–,–
CCC[C@H](N[C@@H](C)C(=O)N1[C@H](C(=O)O)C[C@@H]2CCCC[C@@H]21)C(=O)OCC,inactive,inactive,inactive,inactive,-14.5,–,–
CCCCC(CC)CNC(=O)CC(C)OC(=O)CCC(=O)O (centres undefined),inactive,inactive,inactive,inactive,–,–,–
COc1ccccc1N1CCN(CC(O)COc2cc(OC)c(OC)c(OC)c2)CC1 (centres undefined),inactive,inactive,inactive,inactive,–,–,–
CC(NC(CCc1ccccc1)C(=O)O)C(=O)N1C(=O)N(C)CC1C(=O)O (centres undefined),inactive,inactive,inactive,inactive,–,–,–
CC(C)=CCC/C(C)=C/CC/C(C)=C/C(=O)OCC(=O)[C@@]1(O)CC[C@H]2[C@@H]3CCC4=CC(=O)C=C[C@]4(C)[C@H]3[C@@H](O)C[C@@]21C,inactive,inactive,inactive,inactive,–,–,–
CCN1C(=O)c2ccccc2C1Nc1ccc(OCCN2CCCCC2)cc1 (centres undefined),inactive,inactive,inactive,inactive,-8.48,–,–
COc1cc(/C=C/C(N)=O)cc(OC)c1OC,inactive,inactive,inactive,inactive,–,–,–
CN(C)[C@@H]1C(=O)C(C(N)=O)=C(O)[C@@]2(O)C(=O)C3=C(O)c4c(O)cccc4C[C@H]3C[C@@H]12,inactive,inactive,inactive,inactive,–,–,–
CCCCCN(CCCOC)C(=O)C(CCC(=O)O)NC(=O)c1ccc(Cl)c(Cl)c1 (centres undefined),inactive,inactive,inactive,inactive,–,–,–
COC(=O)/C=C\C(=O)OC,inactive,inactive,inactive,inactive,–,–,–
CC(C)NCCCC1(C(N)=O)c2ccccc2-c2ccccc21,inactive,inactive,inactive,inactive,–,–,–
CCCCN(CCN(CCCC)C(=O)N1CCOCC1)C(=O)N1CCOCC1,inactive,inactive,inactive,inactive,–,–,–
COCCc1ccc(OCC2CO2)cc1 (centres undefined),inactive,inactive,inactive,inactive,–,–,–

Structure (SMILES),Potency [1],outcome [2],Potency [3],Potency [4],max response [5] [%],max response [6] [%],Potency [7]
CN(C)CCOC1=Cc2ccccc2Sc2ccc(Cl)cc21,inactive,inactive,inactive,inactive,–,–,–
CCCCCCCCCCCCCCCCCCN(C)C,inactive,inactive,inactive,inactive,–,–,–
O=C(OCC(O)CO)c1ccccc1Nc1ccnc2c(C(F)(F)F)cccc12 (centres undefined),inactive,inactive,inactive,inactive,–,–,–
COCCOCC(OC)OC,inactive,inactive,inactive,inactive,–,–,–
CN=C(N)NC(=O)Nc1c(C)cccc1C,inactive,inactive,inactive,inactive,9.51,–,–
CSCC[C@H](NC(=O)[C@H](Cc1c[nH]c2ccccc12)NC(=O)CCNC(=O)OC(C)(C)C)C(=O)N[C@@H](CC(=O)O)C(=O)N[C@@H](Cc1ccccc1)C(N)=O,inactive,inactive,inactive,inactive,-18.5,–,–
CCOC(=O)NNc1nncc2ccccc12,inactive,inactive,inactive,inactive,-13.4,–,–
CNC[C@H](O)[C@@H](O)[C@H](O)[C@H](O)CO,inactive,inactive,inactive,inactive,10.7,–,–
OCCOCCN1CCN(C(c2ccccc2)c2ccc(Cl)cc2)CC1 (centres undefined),inactive,inactive,inactive,inactive,-10.6,-17.9,inactive
Cc1cccc(N(C)C(=S)Oc2ccc3c(c2)CCC3)c1,inactive,inactive,inactive,inactive,14.9,–,–
O=C1CC[C@H](C(=O)N2CCCCC2)N1,inactive,inactive,inactive,inactive,-15.9,–,–
CC1(C)O[C@@H]2C[C@H]3[C@@H]4CCC5=CC(=O)C=C[C@]5(C)[C@@]4(F)[C@@H](O)C[C@]3(C)[C@]2(C(=O)CO)O1,inactive,inactive,inactive,inactive,-0.0995,–,–
CCCc1c2oc(C(=O)O)cc(=O)c2cc2c(=O)cc(C(=O)O)n(CC)c12,inactive,inactive,inactive,inactive,-6.99,–,–
C[C@H]1C[C@@H]2[C@H]([C@@H](O)C[C@@]3(C)[C@H]2CC[C@]3(O)C(=O)CO)[C@@]2(C)C=CC(=O)C=C12,inactive,inactive,inactive,inactive,-12.4,–,–
COc1c(C)c2c(c(O)c1C/C=C(\C)CCC(=O)OCCN1CCOCC1)C(=O)OC2,inactive,inactive,inactive,745 nM (active),2.71,–,–
